This assay deals with VDR:RXRa (NR concentration 270 nM, RXRa partner concentration 90 nM). Put plainly: PBM binding z-score (relative to random genomic background probes); higher = stronger binding; sequences stand for … in GC…GCGATTGACAGCGTAGAATGAAGG
The protocol:
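Protein-binding microarray (Agilent 4x180K custom design, double-stranded 60-nt probes: 5' GC cap, 34-nt variable region, 24-nt constant primer region; full probe sequence given). Purified or IVT nuclear receptor:RXRα heterodimers (3:1 NR:RXRα, mostly 270:90 nM) or homodimers were incubated for 1 h in PBS with 2% milk and no ligand, then detected with Alexa488 antibodies. Fluorescence from o1-orientation probes (~5 replicates averaged) was converted to z-scores against 500 random hg19 background probes. Variable regions are seed direct-repeat (DR0–DR5) sites, all their single-nucleotide variants and half-site ablations.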
In turn, ATCTCTAGGTAACCAAGTTCAGTTAATGCCGAAC showed a PBM binding z-score of 4.33.

The sequence TCTGCTAGATCAACGATGGTCAGCTAATCTGCTA displayed a PBM binding z-score of -0.489. With CCGACTGGGGCAAACGTTACCATACTCAGTACGA, the PBM binding z-score was -0.23. The sequence ATCTCTAGGTAAGACTCAGTTCAGGGAAGAACGC showed a PBM binding z-score of 1.06. The figure for ACTAGCAGGCCAACGGTCACTCAAGATTAGTCCG is -0.505. As for TAGCCTAGGTCATGGGCCAGGATACCACGCGAAC, the figure is 1.97. As for ATAGAAAGGTCGTGAGGTGAGTATACAGAAAGGC, the PBM binding z-score was determined as 3.63.

Regarding TCTATTAGTTGCTTAGGGCAACCGAAACAGCGGA, the PBM binding z-score was determined as 0.49. Turning to TCGAGTAGGTTAGTCGGGGCTTTCAGCCAACATA, the PBM binding z-score was -0.0861. As for AACTCTAGGTAACAAGTTCAGTGAAAGAGAGGAC, the figure is 1.61. GCAGACAGGTGAATCGCAGGTAACTCAGGGTGGC gave a PBM binding z-score of -0.428. The sequence TCAGATAGGTAAAAGGTGAAAGTCGGTGTGGTAA gave a PBM binding z-score of 0.851.

Take TCTGCTAGGTCAGTTGGTCAGATAACGAGCTGCC: the PBM binding z-score is 0.238. The figure for CCTACTCGGCCAAAGGTCATTGATTCCAATGCTC is 4.8; for CCGACTGGGGCAAGGTTCCCATAACGCACAGCCA it is -0.47; for CAAACTAGTTCACGAAAGGTCAAAGTCGAATGAC it is 6.33.

CGTCCAAGATCAAGGTCAGTGAAAGAGACTCGAA yielded a PBM binding z-score of 1.62. Consider ATATGTAGGTTAGCTGCGGTCATTCAGACTAGGC, for which the PBM binding z-score stood at 2.23.

The sequence ACTTACGGGTCAACTAGGTTATAGCACGCGTATA had a PBM binding z-score of 5.88. As for GGAACGATGGCAAAGTTGATAGCATCTGTCGACG, the figure is -0.351; as for CGTCCAAGGTCAATGCTTGGTCAGTGAAAGCATT, 3.69. As for TCTTGTAGATCAAGCAGGGTAAGAAAGCCTGAGT, the figure is 0.33.

On to AGAATGAGGTTATCCGTAGATCAGGGAAGAAAGT, for which the PBM binding z-score amounted to 1.44. The figure for ATCGAAAGGTCGAGGTGAGCATAGAGAAAGGGAA is 2.36; for CCTATTAGTTCACCATAAGGGCAACCGAAGCTCG it is 2.6; for CGAACTAGGTCAAGGACAGTGAATCTCCGCACGC it is 1.32. Consider CCTTACGGGTCACTCCAGGTTATACCATCGGAGT, for which the PBM binding z-score was 4.19. AGAATGAGGTTATTACGATCAGGGAATTGCGGTC gave a PBM binding z-score of 1.99. As for CGAACTAGGTCTTCCAGGACAGTGAATACATTGA, the figure is -0.0143; as for TCTCCGAGGACACGAAAGGTCAGAGCTCGACATC, 3.72; as for GTAGACAGGTGAAACGCAGGTAACTCAGGGTGGC, -0.214. CGTCCAAGGTCATAGGAGGTTAGTGAAGACAGAT showed a PBM binding z-score of 5. The sequence CCTAGCAGGCCAAACTGGGTCACTCAAGGCTTGA yielded a PBM binding z-score of 0.616. As for TCTTGTAGATCACCAGGTTAAGAAAGCTGGCCAA, the figure is 0.86; as for TAGACTAGGTCATGGGCCAGTATACCACGCGAAC, 1.76; as for CGTCCAAGGTCATAGGAGGTCAGGGAAGACAGAT, 6.49. Take GCTAACAGGCCATTTGGGTCACTCAATGACGGGC: the PBM binding z-score worked out at 1.45. Consider ATCGAACGGTCGTGAGGTGAGTATACAGAAAGGC, for which the PBM binding z-score is -0.0539. The figure for TCTTGTAGATCAGCAGGTTAAGATAGCTGGCCAA is 0.44. The sequence TCGAGCAGGTTAGGGGCATTCAGAATGGCGTCGA yielded a PBM binding z-score of 0.187.

For the origin of these results see the supplement of paper PMC6555819.
